# Source: PubChem BioAssay AID492954 (National Center for Advancing Translational Sciences (NCATS), 2010)
# Values joined by “and” are separate entries in the source; they are usually repeats but may differ in a detail not shown here. Equal entries are not always repeated. Inconclusive results are not listed. Active and inactive are the calls of the source. Calls follow the shape of the full dose curve.
# Experiment: Mouse Th17 T cell differentiation assay for inhibitors of ROR gamma transcriptional activity
# Conditions: mouse naive CD4 T cells Th17, IL17a-GFP flow cytometry; series mostly up to 20 µM; IL17a-GFP activity, % of control: at the top concentration
# Text: NIH Molecular Libraries Probe Production Network [MLPCN] NIH Chemical Genomics Center [NCGC] MLPCN Grant: R03 DA026211-01 Assay Provider: Dan Littman, New York University Keywords: NIH Roadmap, MLPCN, MLI, MLSMR, qHTS, NCGC, qHTS, nuclear hormone receptor, retinoic acid-related orphan receptor, ROR gamma Assay Overview: The retinoic acid-related orphan receptor (ROR) gamma is a transcription factor that has a central role in the differentiation of Th17 cells, a subset of T helper cells that secrete the inflammatory cytokines IL-17a, IL-17f, and IL-22. Th17 cells have been implicated in graft versus host disease, autoimmune disease and asthma. ROR gamma is induced in naive T helper cells in the presence of TGF-beta combined with IL-6, IL-21, or IL-23, and thereafter directs the expression of the Th17 lineage cytokines. To confirm inhibition of ROR gamma, compounds were tested in a mouse Th17 T cell differentiation assay. Th17 differentiation was tracked by expression of a GFP reporter under the control of the endogenous IL-17a promoter using flow cytometry. Compounds that block ROR gamma activity prevent expression of the IL17a-GFP reporter.
# Assay Protocol Summary: Cells from lymph nodes and spleens derived from six to eight week old IL17a-GFP mice (Biocytogen LLC) were used for T cell purification. B220- cells were isolated on an autoMACS Pro with bead depletion of B220+ cells (Miltenyi). Naive CD4+ T cell were further purified as TCRb+CD8- DAPI- CD19- CD4+CD25- CD62L+CD44low/Int by cell sorting on a FACSAria (BD). Cells were cultivated in an incubator at 37 C and 5% CO2 in RPMI 1640 medium (Invitrogen) supplemented with 10% (vol/vol) heat-inactivated FBS (Hyclone), penicillin-streptomycin, 2 mM glutamine and 0.1 mM nonessential amino acids. Cells were seeded on day 0 at a density of 0.4x10^5 cells per ml in 96-well plates coated with anti-CD3e (5 ug/ml) and anti-CD28 (10 ug/ml). Cells were cultured for 4-5 days in Th17 (TGFb (0.3 ng/ml), IL6 (20 ng/ml), anti-IFN-g, and anti-IL-4) condition. At day 1, compounds dissolved in DMSO were added. GFP expression was assayed on day 4 or 5 with DAPI- and PECy7-conjugated CD4+ cells. An LSR II (BD Biosciences) and FlowJo software (Tree Star) were used for flow cytometry. Keywords: NIH Roadmap, MLPCN, MLI, MLSMR, qHTS, NCGC, qHTS, nuclear hormone receptor, retinoic acid-related orphan receptor, ROR gamma
SMILES,Potency,"IL17a-GFP activity, % of control"
COc1cc(O)c(C(CC(=O)N2CC(C)CC(C)C2)c2ccc(N(C)C)cc2)c(OC)c1 (stereo not given),400 nM (active),–
COCOc1cc(OC)cc(OC)c1C(CC(=O)N1CC(C)CC(C)C1)c1ccc2c(c1)OCO2 (stereo not given),1000 nM (active),–
COc1cc(O)c(C(CC(=O)N2CC(C)CC(C)C2)c2ccc(O)cc2)c(OC)c1 (stereo not given),300 nM (active),–
COc1cc(O)c(C(CC(=O)N2C[C@H](C)C[C@H](C)C2)c2ccc3c(c2)OCO3)c(OC)c1 (stereo not given in full),400 nM (active),–
COc1cc(O)c(C(CC(=O)N2CCCC(C)C2)c2ccccc2)c(OC)c1 (stereo not given),–,103% (inactive)
COc1cc(O)c(C(CC(=O)N2CCCC(C)C2)c2ccccc2C)c(OC)c1 (stereo not given),–,105% (inactive)
COc1cccc(O)c1C(CC(=O)N1CCCC(C)C1)c1ccc2c(c1)OCO2 (stereo not given),–,55.9% (inactive)
COc1cc(O)c(C(CC(=O)N2CC(C)CC(C)C2)c2ccc3c(c2)OCCO3)c(OC)c1 (stereo not given),300 nM (active),–
COc1cc(O)c(C(CC(=O)N2CCCC(C)C2)c2cccs2)c(OC)c1 (stereo not given),6000 nM (active),–
COc1cc(OC)c(C(CC(=O)N2CC(C)CC(C)C2)c2ccc3c(c2)OCO3)c(OCC(N)=O)c1 (stereo not given),–,55.9% (inactive)
COc1ccc(C(CC(=O)N2CC(C)CC(C)C2)c2c(O)cc(OC)cc2OC)cc1 (stereo not given),400 nM (active),–
COc1ccc(C(CC(=O)N2CCCC(C)C2)c2c(O)cc(OC)cc2OC)c(OC)c1 (stereo not given),–,158% (inactive)
COc1cc(O)c(C(CC(=O)N2CC(C)NC(C)C2)c2ccc3c(c2)OCO3)c(OC)c1 (stereo not given),–,87.7% (inactive)
COc1cc(OC)c(C(CC(=O)N2CC(C)CC(C)C2)c2ccc3c(c2)OCO3)c(OCC#N)c1 (stereo not given),3000 nM (active),–
COc1ccc(C(CC(=O)N2CCCC(C)C2)c2c(O)cc(OC)cc2OC)cc1 (stereo not given),5000 nM (active),–
COc1cc(O)c(C(CC(=O)N2CC(C)CC(C)C2)c2ccc3c(c2)OCO3)c(OC)c1 (stereo not given),500 nM (active) and 700 nM (active),–
COc1ccc(C(CC(=O)N2CCCC(C)C2)c2ccc3c(c2)OCO3)c(O)c1 (stereo not given),–,102% (inactive)
COc1cc(OC)c(C(CC(=O)N2CC(C)CC(C)C2)c2ccc3c(c2)OCO3)c(OC)c1 (stereo not given),800 nM (active),–
COc1cc(O)c(C(CC(=O)N2CC(C)CC(C)C2)c2ccc(C)cc2)c(OC)c1 (stereo not given),500 nM (active),–
COc1cc(OC)c(C(CC(=O)N2CCCC(C)C2)c2ccc3c(c2)OCO3)c(OC)c1 (stereo not given),2000 nM (active),–
COc1cc(O)c(C(CC(=O)N2CCCC(C)(C)C2)c2ccc3c(c2)OCO3)c(OC)c1 (stereo not given),6000 nM (active),–
COc1cc(O)c(C(CC(=O)N2CCCC(C)C2)c2ccc(C)cc2)c(OC)c1 (stereo not given),4000 nM (active),–
COc1cc(O)c(C(CC(=O)N2CCC(C)CC2)c2ccc3c(c2)OCO3)c(OC)c1 (stereo not given),–,78.2% (inactive)
COc1cc(O)c(C(CC(=O)N2CC(C)OC(C)C2)c2ccc3c(c2)OCO3)c(OC)c1 (stereo not given),800 nM (active),–
COc1cc(O)c(C(CC(=O)N2CCCC(C(F)(F)F)C2)c2ccc3c(c2)OCO3)c(OC)c1 (stereo not given),7000 nM (active),–
